Out of some 290,000 compounds screened, about 1,800 (0.62%) were called active. Shown is part of a subset that was picked to be rich in actives. Unmarked numbers belong to inactive results. No stated cut-off is given here; in the data, active means inhibition above about 50%; inactive means the rest.
Test: NOD2 signaling inhibitors, cell-based, luminescence, uHTS, HEK293 (AID 1566)
Settings: HEK293 NOD2/NF-kB luciferase reporter, at 4 µM, active compounds read high

SMILES	inhibition
O=C(COc1ccccc1)Nc1ccncc1	5.2%
Cc1ccc(-c2cc3c(N=O)c4ccccc4c-3n[nH]2)cc1	70.7% (active)
COc1ccc(C(=O)Nc2ccc(NC(=O)c3cnccn3)cn2)cc1	-1.7%
CCOC(=O)N1CCN(C(=O)c2ccc(Cn3c(=S)[nH]c4cc(OCC)c(OCC)cc4c3=O)cc2)CC1	43.9%
COc1ccc([N+](=O)[O-])c(S(=O)(=O)c2ccccc2)n1	29%
CCC(C(=O)NCCCN1CCCCCC1)n1nc(C)c2sc3ccccc3c2c1=O (centres undefined)	-40.3%
Cc1sc2ncnc(NCC(O)c3ccccc3)c2c1C (centres undefined)	40.2%
Cc1ccc(-n2c(C)cc(C3=NNC(=NC4CC4)SC3)c2C)cc1C	-57.3%
CNC(=S)N/N=C/c1c(C)c(C(=O)c2ccc(F)cc2)n2ccccc12	25.2%
COc1ccccc1-n1c(SCC(=O)N2CCOCC2)nc2ccccc2c1=O	2.8%
CCOC(=O)C1CCN(c2ncnc3c2cnn3-c2ccccc2)CC1	1.8%
CCN(CC)CCCNc1ncnc2ccccc12	9.5%
O=S(=O)(Nc1nc2ccccc2nc1Nc1ccc2c(c1)OCO2)c1ccccc1	26%
CCCCc1ccc(NC(=S)NCCc2ccc(S(N)(=O)=O)cc2)cc1	24.9%
Cc1ccc(NC2CCCN(C(=O)CCn3nccc3C)C2)cc1C (centres undefined)	-4%
CCN(CC)C(=O)C1CCCN(Cc2ccccc2)C1 (centres undefined)	-6.7%
CCOC(=O)Cc1nnc2c(Nc3ccc(Cl)cc3)nc3nonc3n12	14.5%
CC1CCc2c(sc3ncnc(N4CCOCC4)c23)C1 (centres undefined)	26%
O=C1c2cc(F)ccc2-n2c1nc1ccccc1c2=O	63.4% (active)
O=C(COC(=O)C12CC3CC(CC(C3)C1)C2)Nc1nccs1	33.4%
CC(C)(C)c1ccc(C(=O)NC(=S)Nc2nc3c(s2)CCCC3)cc1	60.3% (active)
CC(=O)c1c(C)oc2ccc(OCc3ccccc3)cc12	-10.9%
Cc1cc(C2=NNC(=NC3CC3)SC2)c(C)n1-c1ccccc1F	88.9% (active)
Cc1ccc(C(=O)OCc2cc3ccccc3[nH]c2=O)cc1	3.6%
O=C(c1ccc(S(=O)(=O)Cc2ccccc2F)c([N+](=O)[O-])c1)N1CCCCCC1	22.6%

SMILES	inhibition
CCOc1ccc(S(=O)(=O)N2CCC(C(=O)N3CCCC3)CC2)cc1C	24.6%
CCCC(=O)N(CCN1CCOCC1)c1nc2c(C)ccc(C)c2s1	10.7%
CC(C)C(O)(c1ccccc1)C(CN1CCOCC1)c1ccccc1 (centres undefined)	56.7% (active)
CC(C)c1ccc(C(C)NCCS(=O)(=O)c2ccc(Br)cc2)cc1 (centres undefined)	-12.3%
Cn1c(=O)oc2cc(S(=O)(=O)N3CCC(C(=O)N4CC=C(c5ccccc5)CC4)CC3)ccc21	7.5%
CC1=C(C)C(=O)C(N2CCOCC2)=CC1=O	12.8%
Cc1oc2c(c1C(=O)O)C(=O)c1ccccc1C2=O	19%
CC(C)(C)c1ccc(S(=O)(=O)N2CCC(c3nc4ccc(Cl)cc4[nH]3)CC2)cc1	-18.9%
C/C(=N\Nc1ccc(C)c(Cl)c1)c1ccncc1	-32.8%
Cc1nnc(SCC(=O)Nc2ccc([N+](=O)[O-])cc2)n1CC1CCCO1 (centres undefined)	2.5%
Cc1ccc2[nH]c(=O)c3cc(C(=O)N(C)c4ccccc4C)sc3c2c1	13.1%
COc1ccc(/C=N/N2C(=O)CSC2=S)cc1	-23.8%
Cc1ccccc1-n1c(SC2CCOC2=O)nnc1-c1ccncc1 (centres undefined)	51.5% (active)
CC1(C)Cc2c(c(-c3ccco3)nc3sc4c(NCCO)ncnc4c23)CO1	16.6%
COc1ccc(-c2[nH]ncc2CN2CCN(c3ccccn3)CC2)c(OC)c1	11.3%
CCOc1ccc(-c2ccc(SCC(=O)Nc3nnc(CC)s3)nn2)cc1	-117%
CN=c1scc(-c2cccs2)n1/N=C/c1ccccc1O	88.7% (active)
O=C(c1ccc2c(=O)n(-c3ccccc3)c(=O)[nH]c2c1)N1CCN(c2ccc(F)cc2)CC1	14.2%
COc1ccc(/C=C/C(=O)Oc2ccc(C)cc2)cc1	7.2%
Cc1ccc(CSC2=NCCN2C(=O)c2ccc(S(=O)(=O)N(C)C)cc2)cc1	-5%
S=C(NCc1ccccc1)Nc1cccc2cnccc12	52.6% (active)
CCOC(=O)C(=CNc1ccc(NC2=NCC(C)(C)S2)cc1)C(=O)OCC	34.9%
CCn1c(=O)c(=O)[nH]c2cc(C(=O)NC(C)c3ccc(S(N)(=O)=O)cc3)ccc21 (centres undefined)	-19.7%
Cc1ccc(/C=C/C(=O)Nn2cnnc2)cc1	5%
